Measurements as given in ChEMBL document CHEMBL3988442, “University of Dundee, Small-Polar-MMV Screening Library” (2021).
About 13,000 (27%) of roughly 48,000 compounds showed an effect of 50% or more. This is one part of the list.

Tested on: Wolbachia pipientis
Assay: Anti-Wolbachia Cell-Based Screen
Assay type: functional
Design: scale not given: in the data most compounds retested in dose-response had high values
Conditions: 5 µM

Row | Structure (SMILES) | Percent Effect [%]
1 | CCc1cc(N[C@H](C(N)=O)[C@@H](C)CC)n2nccc2n1 | -8.924
2 | O=C(c1cccnc1Oc1ccc(Cl)cc1)N1CC[C@@H](O)C1 | 158.3
3 | CCCN(Cc1cccc(OCCO)c1)Cc1ccccc1OC | 8.157
4 | Cc1ccc(C2CN(C(=O)NCc3nnc4ccccn34)CCO2)o1 (centres undefined) | -6.842
5 | COCCN(CCOC)C(=O)c1cc(F)cc2[nH]cnc12 | 18.56
6 | CC(C)NC(=O)COc1ccc(-c2nc(C(C)C)no2)cc1 | 114.1
7 | CCN1C(=O)CCCC12CCCN(C(=O)c1ccncc1F)C2.O=C(O)C(F)(F)F (centres undefined) | 112.1
8 | CC(O)CN1CC2(CCC1=O)CCN(Cc1cc(F)ccc1Cl)CC2 (centres undefined) | 0.5458
9 | CCCNC(=O)C(C)Nc1ccn(Cc2ccccn2)n1 (centres undefined) | 6.912
10 | Cc1ncc(C(=O)N2CCC(N3CCc4ccccc4C3)CC2)c(O)n1 | -7.9
11 | COc1ccc2c(c1)C(=O)CC1(CCN(Cc3ccc(F)cc3)CC1)O2 | 107.4
12 | COCCN(CCOC)Cc1nc2c(cnn2C)c(=O)[nH]1 | 107.8
13 | CC(NC(=O)CCc1cccs1)c1nnc2n1CCCCC2 (centres undefined) | 108.8
14 | COc1cccc(CC(=O)N2CC[C@@H]3NC(=O)CC[C@@H]32)c1 | -6.606
15 | Cc1cc(C)c(CNC(=O)NCc2nnc3n2CCCCC3)c(=O)[nH]1 | -9.467
16 | O=C(CC1CCCC1)NCCn1ccc(-c2ccncc2)n1 | -13.95
17 | COc1c(C2CCCN2C(=O)c2ccc(C#N)cc2)c(C)nn1C (centres undefined) | 98.09
18 | CCOCCn1c(=O)[nH]c2cc(C(=O)N(C)Cc3ccno3)ccc21 | 10.95
19 | CCc1nnc2n1CCN(C(=O)c1cc3cc(C)ccc3[nH]1)C2 | 89.42
20 | Cc1cc(Br)ccc1NCC(=O)Nc1cc(C(C)(C)C)no1 | -8.877

Row | Structure (SMILES) | Percent Effect [%]
21 | CC(C)CN1C[C@@H]2OCC(=O)N(Cc3nccn3C)[C@@H]2C1 | 0.1712
22 | Cc1ccc(CN2C[C@H](N(C)Cc3cncnc3)[C@H]3OCCC[C@H]32)o1 | -12.1
23 | CN(C)CCCNC(=O)c1ccccc1NC(=O)c1cc(Cl)ccc1Cl | 87.51
24 | CN1C[C@]2(CC[C@@H](C(=O)O)CC2)Oc2ccccc2C1=O | 130.9
25 | O=C(O)[C@@H]1CCN(C(=O)Cc2ccccn2)[C@@H]1c1ccc(F)cc1 | 124
26 | CN(C)c1nc(N)nc(CN2CCC(c3ccccc3)CC2)n1 | -7.992
27 | CC(C)N1CCCC(CNC(=O)Cc2csc(-c3cccnc3)n2)C1 (centres undefined) | 3.537
28 | COc1ccc(C(O)CNC(=O)Nc2cc(C)nn2C)cc1 (centres undefined) | -16.1
29 | CCc1cc(CNC(=O)C2CCCN(C(=O)NCC(C)C)C2)[nH]n1 (centres undefined) | 152.4
30 | O=C(Cc1ccccn1)N1CCc2c(O)nc(-c3cnccn3)nc2C1 | 94.87
31 | CC(C)c1ccccc1NC(=O)N1C[C@@H]2CC[C@H](C1)N(C)C2=O | -22.21
32 | COCCC(=O)N(C)CCC1=CCN(C)CC1 | 102.2
33 | Cc1cccc(CN2CCc3ncnc(N4CCOCC4)c3CC2)n1.O=C(O)C(F)(F)F | -7.957
34 | Cl.Cl.c1cnc(NCc2cncc3c2CCN(Cc2ccoc2)C3)nc1 | 0.8556
35 | c1ccc(CN2CCC(CCNc3ncnc4c3CCNCC4)C2)cc1 (centres undefined) | 82.99
36 | Cc1nc(C)n(C2CCCN(C(=O)c3nc(C)n4ccccc34)C2)n1 (centres undefined) | -12.32
37 | Cc1cc(NC(=O)c2nc(N3CCCC3)ncc2Cl)nc(C(C)C)n1 | -9.396
38 | O=C(c1cc(Br)c[nH]1)N1CCN(Cc2ccco2)CC1 | -4.103
39 | O=C(c1ccc(Cl)cc1)N1CCC(N2CCNC2=O)CC1 | 109.7
40 | CC(C)N1c2sc(-c3ccsc3)nc2CC1C(=O)NC1CC1 (centres undefined) | 38.95

Row | Structure (SMILES) | Percent Effect [%]
41 | Cc1ccc(C)c(OCc2cc(C(=O)N(C)Cc3nonc3C)no2)c1 | -9.317
42 | CC(C)c1nc(-c2cc(C(=O)O)c3ccccn23)cs1 | 13.08
43 | CC(C)C(=O)NCCNC(=O)C12CCC(=O)N1c1cc(Cl)ccc1S2 (centres undefined) | -7.313
44 | Cc1cnc2c(S(=O)(=O)NCC3CCN(C4CC4)C3)cccc2c1 (centres undefined) | -24.19
45 | OCC1CCCN1c1cc(N2CCc3ccccc3C2)ncn1 (centres undefined) | -8.701
46 | CC(C)[C@H]1CN(c2ccncc2)C[C@@H]1NC(=O)C1(C#N)CCOCC1 | 98.03
47 | O=C(O)[C@@H]1CN(C(=O)c2ccc3nccnc3c2)C[C@H]1c1ccncc1 | -8.549
48 | COCCN(Cc1ccco1)Cc1nc(-c2ccccc2)no1 | 2.564
49 | Cc1nc(N)nc(N2CCOc3ccc(CO)cc3C2)c1C | -10.79
50 | Cc1nc(C(NS(=O)(=O)N(C)C)c2ccccc2F)no1 (centres undefined) | -14.73
51 | CC(C)NS(=O)(=O)c1cc(C(=O)O)cc(-c2ccccc2F)c1 | 2.884
52 | O=C(C1CCOCC1)N1C[C@H]2CC[C@@H]1CN(C1Cc3ccccc3C1)C2 | 13.64
53 | Cc1c[nH]c(CN(C)C(=O)c2cccc(CCC(C)(C)O)c2)n1 | -0.9219
54 | Cc1cc(NC(=O)N2CCOCC2)nn1-c1cccc(Cl)c1 | 1.002
55 | CCOc1c(Br)cc(CNCCc2nnc3n2CCCCC3)cc1OC.Cl | 15.42
56 | Cc1cc(C(=O)N(C)S(=O)(=O)C(C)C)ccc1F | -2.598
57 | Cc1nc(C)n(CC2CN(c3nnc(C)c(C)c3C#N)CCO2)n1 (centres undefined) | -9.439
58 | CC(C)(C)c1ncc(C(=O)NCCNC(=O)c2cccs2)s1 | 110.8
59 | CC(C)(C)c1ncc(C(=O)NCCNS(C)(=O)=O)s1 | 118.2
